Measured values from PubChem BioAssay (Tox21).
Results filed as inconclusive are left out. Active and inactive are the calls of the source. Unless noted, calls come from the whole dose curve; as a rule, active = well fitted curve in the direction sought with a large enough effect in the repeat runs; inconclusive = weak or mixed curves; inactive = no such curve, though single readings can be large; an effect the other way counts as inactive or inconclusive.

What was measured:
[1] = biological target: Retinoic acid receptor RXR-alpha (Homo sapiens) (UniProt P19793); test: qHTS assay to identify small molecule agonists of the RXR signaling pathway (AID 1159527; calls by dose curve; note: nearly all actives have a fitted effect of over 35% in size)
Method in brief: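 Cells plated at 2,000/well, rested 5 hr at 37 C, pin-dosed with DMSO compound solutions, incubated 16 hr, then loaded with B/G FRET substrate for 2 hr at RT before dual-emission fluorescence reading.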

[2] = qHTS assay to identify small molecule agonists of the RXR signaling pathway - cell viability counter screen (AID 1159529);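 note: HEK 293T cells carrying an RXR-alpha UAS beta-lactamase reporter; series mostly up to about 77 µM; nearly all actives have a fitted effect of over 50% in size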
Method in brief: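 Steps: seed RXR-alpha-UAS-bla HEK 293T cells in assay medium containing 2% charcoal-stripped FBS; incubate 5 hr; add compounds in DMSO; incubate 16 hr at 37 C; after the bla read, add CellTiter-Glo and read luminescence at 30 min.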

[3] = qHTS assay to identify small molecule antagonists of the retinoid acid receptor (RAR) signaling pathway - cell viability counter screen (AID 1159551); note: nearly all actives have a fitted effect of over 35% in size
Method in brief: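 C3RL4 cells were seeded overnight at 37 C, then treated with compounds plus 1 uM (final) retinol for 6 h at 37 C. Viability was read as ATP by CellTiter-Glo luminescence after 30 min at room temperature.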

[4] = qHTS assay to identify small molecule antagonists of the retinoic acid receptor (RAR) signaling pathway (AID 1159552; note: nearly all actives have a fitted effect of over 50% in size)
Method in brief: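 Retinol at 1 uM final stimulated RARE-luciferase expression in C3RL4 cells exposed to test compounds for 6 hr at 37 C. Reduced luminescence, read 30 min after detection reagent, indicated pathway antagonism.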

[5] = qHTS assay to identify small molecule agonists of the retinoic acid receptor (RAR) signaling pathway (AID 1159553)
Method in brief: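 C3RL4 cells carrying a RARE luciferase reporter were plated overnight at 37 C, then exposed to compounds in DMSO for 6 hr at 37 C and 5% CO2. Luminescence was read 30 min after luciferase reagent addition at room temperature.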

[6] = qHTS assay to identify small molecule antagonists of the estrogen related receptor (ERR) signaling pathway - cell viability counter screen (AID 1224818);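 note: series mostly up to about 46 µM; viability measured after 17.5 h of compound exposure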
Method in brief: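 ERR reporter cells plated 6 h at 37 C/5% CO2, then compounds in DMSO pin-transferred and incubated 17.5 h at 37 C. Viability read as CellTiter-Fluor fluorescence after 30 min at 37 C.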

[7] = qHTS assay to identify small molecule antagonists of the estrogen related receptor signaling pathway with the pleiotropic PPARgamma coactivator (PGC) cell viability counter screen (AID 1224822; note: series mostly up to about 46 µM)
Method in brief: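 PGC/ERR cells were seeded at 2,000 cells/well, rested 6 h at 37 C/5% CO2, then given compounds in DMSO by pin tool and incubated 17.5 h at 37 C. Viability came from CellTiter-Fluor fluorescence after 30 min.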

[8] = qHTS assay to identify small molecule antagonists of the estrogen related receptor (ERR) signaling pathway (AID 1224819;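 note: luminescence from an ERR-driven luciferase reporter measured with One-Glo reagent; series mostly up to about 46 µM; nearly all actives have a fitted effect of over 50% in size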)
Method in brief: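 ERR reporter cells were plated at 2,000 cells/well and left 6 h at 37 C/5% CO2 before pin-tool transfer of compounds in DMSO. After 18 h at 37 C, One-Glo was added and luminescence was read 30 min later at room temperature.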

[9] = test system: estrogen-related receptor alpha (ERRalpha) with PGC-1alpha coactivator, human; test: qHTS assay to identify small molecule antagonists of the estrogen related receptor signaling pathway with the pleiotropic PPARgamma coactivator (PGC) (AID 1224821; calls by dose curve;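 note: series mostly up to about 46 µM; lower luminescence signal means antagonism of PGC/ERR signalling; nearly all actives have a fitted effect of over 50% in size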)
Method in brief: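 PGC/ERR reporter cell line, plated 6 h before compound addition, then exposed 18 h at 37 °C. Luciferase activity read by luminescence 30 min after One-Glo addition; decrease indicates antagonism.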

Measured: Potency

Retinoic acid receptor RXR-alpha (Homo sapiens), sequence (P19793 whole entry, looked up): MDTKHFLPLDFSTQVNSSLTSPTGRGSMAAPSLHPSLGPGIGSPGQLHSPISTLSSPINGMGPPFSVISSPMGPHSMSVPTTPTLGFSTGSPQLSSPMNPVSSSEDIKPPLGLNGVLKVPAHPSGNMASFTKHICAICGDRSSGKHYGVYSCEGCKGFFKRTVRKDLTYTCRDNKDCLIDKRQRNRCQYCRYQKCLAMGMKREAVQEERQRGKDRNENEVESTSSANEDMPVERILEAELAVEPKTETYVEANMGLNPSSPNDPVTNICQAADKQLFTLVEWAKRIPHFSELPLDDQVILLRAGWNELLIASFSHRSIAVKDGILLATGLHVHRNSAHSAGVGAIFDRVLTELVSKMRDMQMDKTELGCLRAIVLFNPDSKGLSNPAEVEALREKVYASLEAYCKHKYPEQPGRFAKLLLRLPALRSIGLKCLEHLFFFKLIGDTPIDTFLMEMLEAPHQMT

CC(=O)/C=C/C1C(C)=CCC(C)C1(C)C (stereo not drawn)
inactive: [1] | [2] | [3] | [4]

CC[C@H](C)C(=O)O[C@H]1C[C@H](O)C=C2C=C[C@H](C)[C@H](CC[C@@H](O)C[C@@H](O)CC(=O)O)[C@H]21
inactive: [1] | [2] | [3] | [4]

CC(C)C(=O)OCc1cccc(OC(=O)[C@@H]2N3C(=O)[C@@H](NC(=O)Cc4ccccc4)[C@H]3SC2(C)C)c1
inactive: [1] | [2] | [3] | [4]

O=C(O)CCSSCCC(=O)O
inactive: [1] | [2] | [3] | [4]

CCOC(=O)c1ccc(OC(=O)CCCCCN=C(N)N)cc1
inactive: [1] | [2] | [3] | [4]

CCCCCCN
inactive: [1] | [2] | [3] | [4]

CC1(CO)CN(c2ccccc2)NC1=O (stereo not drawn)
inactive: [1] | [2] | [3] | [4] | [5]

CC(S)C(=O)NCC(=O)O (stereo not drawn)
inactive: [1] | [2] | [3] | [4]

CC(=O)c1ccc2c(c1)Cc1ccccc1-2
inactive: [1] | [2] | [3] | [4]

CCCCCCCCC1CCC(=O)O1 (stereo not drawn)
inactive: [1] | [2] | [3] | [4]

Cc1ccc2c(c1)OCC(=O)CO2
inactive: [1] | [2] | [3] | [4]

BrCc1cccc(Oc2ccccc2)c1
inactive: [1] | [2] | [3] | [4] | [5]

CC(CN)CC(C)(C)CCN (stereo not drawn)
inactive: [1] | [2] | [3] | [4] | [5]

Nc1ccc2cc(S(=O)(=O)O)cc(O)c2c1
inactive: [1] | [2] | [3] | [4]

O=C(OCC(COC(=O)c1cccnc1)(COC(=O)c1cccnc1)COC(=O)c1cccnc1)c1cccnc1
inactive: [1] | [2] | [3] | [4]

COc1ccc(OC)c(Cl)c1
inactive: [1] | [2] | [3] | [4]

CCC(C)(CCC(C)C)C(=O)O (stereo not drawn)
inactive: [1] | [2] | [3] | [4]

CCCCCOC(=O)CCC
inactive: [1] | [2] | [3] | [4]

CC1COc2ccccc2N1 (stereo not drawn)
inactive: [1] | [2] | [3] | [4]

COC(=O)CCCCCCCC(=O)OC
inactive: [1] | [2] | [3] | [4]

O=C(O)c1cc(Cl)cc([N+](=O)[O-])c1Cl
inactive: [1] | [2] | [3] | [4]

O=C(/N=N/C(=O)OCc1ccccc1)OCc1ccccc1
inactive: [1] | [2] | [3] | [4]

O=C(O)c1ccc(Cl)cc1Cl
inactive: [1] | [2] | [3] | [4]

C=Cc1ccccn1
inactive: [1] | [2] | [3] | [5]

O=C(NCC(O)CO)c1c(I)c(C(=O)NCC(O)CO)c(I)c(N(CCO)C(=O)CO)c1I (stereo not drawn)
inactive: [1] | [2] | [3] | [4] | [5]

NCCN1CCOCC1
inactive: [1] | [2] | [3] | [4] | [5]

Nc1ccc([N+](=O)[O-])c(N)c1
inactive: [1] | [2] | [3] | [4] | [5]

CCCCNc1ccc(C(=O)OCCN(C)C)cc1
not listed: [5] | [8] | [9]
inactive: all other assays above

O=C(NCCN1CCOCC1)c1ccc(Cl)cc1
not listed: [5]
inactive: all other assays above

CC1=C(C(=O)O)N2C(=O)[C@@H](NC(=O)[C@H](N)c3ccc(O)cc3)[C@H]2SC1
inactive: [1] | [2] | [3] | [4] | [5]

O=C1c2cccc3c2[C@H](CCC3)CN1[C@@H]1CN2CCC1CC2
inactive: [1] | [2] | [3] | [4] | [5]

COc1ccc(-c2cc(=O)c3c(O)cc(O[C@@H]4O[C@H](CO[C@@H]5O[C@@H](C)[C@H](O)[C@@H](O)[C@H]5O)[C@@H](O)[C@H](O)[C@H]4O)cc3o2)cc1O
inactive: [1] | [2] | [3] | [4] | [5]
